From the supplement of paper PMC11732987, “Enantioselective OTUD7B fragment discovery through chemoproteomics screening and high-throughput optimisation” (Communications Chemistry, 2025)

Tests used:
Experiment in all cases: log2 ratio of Biotin-Ahx-Ub-VS probe labelling (fragment/DMSO); higher = less target engagement (more negative = stronger competition), active = hit call of the paper (q ≤ 0.05, log2 ratio ≤ -1)
Conditions in all cases: compound concentration: 200 uM; treatment time: 3 h
ALG13 = target: T1, ALG13 (UniProt Q9NP73)
T1 sequence (whole entry): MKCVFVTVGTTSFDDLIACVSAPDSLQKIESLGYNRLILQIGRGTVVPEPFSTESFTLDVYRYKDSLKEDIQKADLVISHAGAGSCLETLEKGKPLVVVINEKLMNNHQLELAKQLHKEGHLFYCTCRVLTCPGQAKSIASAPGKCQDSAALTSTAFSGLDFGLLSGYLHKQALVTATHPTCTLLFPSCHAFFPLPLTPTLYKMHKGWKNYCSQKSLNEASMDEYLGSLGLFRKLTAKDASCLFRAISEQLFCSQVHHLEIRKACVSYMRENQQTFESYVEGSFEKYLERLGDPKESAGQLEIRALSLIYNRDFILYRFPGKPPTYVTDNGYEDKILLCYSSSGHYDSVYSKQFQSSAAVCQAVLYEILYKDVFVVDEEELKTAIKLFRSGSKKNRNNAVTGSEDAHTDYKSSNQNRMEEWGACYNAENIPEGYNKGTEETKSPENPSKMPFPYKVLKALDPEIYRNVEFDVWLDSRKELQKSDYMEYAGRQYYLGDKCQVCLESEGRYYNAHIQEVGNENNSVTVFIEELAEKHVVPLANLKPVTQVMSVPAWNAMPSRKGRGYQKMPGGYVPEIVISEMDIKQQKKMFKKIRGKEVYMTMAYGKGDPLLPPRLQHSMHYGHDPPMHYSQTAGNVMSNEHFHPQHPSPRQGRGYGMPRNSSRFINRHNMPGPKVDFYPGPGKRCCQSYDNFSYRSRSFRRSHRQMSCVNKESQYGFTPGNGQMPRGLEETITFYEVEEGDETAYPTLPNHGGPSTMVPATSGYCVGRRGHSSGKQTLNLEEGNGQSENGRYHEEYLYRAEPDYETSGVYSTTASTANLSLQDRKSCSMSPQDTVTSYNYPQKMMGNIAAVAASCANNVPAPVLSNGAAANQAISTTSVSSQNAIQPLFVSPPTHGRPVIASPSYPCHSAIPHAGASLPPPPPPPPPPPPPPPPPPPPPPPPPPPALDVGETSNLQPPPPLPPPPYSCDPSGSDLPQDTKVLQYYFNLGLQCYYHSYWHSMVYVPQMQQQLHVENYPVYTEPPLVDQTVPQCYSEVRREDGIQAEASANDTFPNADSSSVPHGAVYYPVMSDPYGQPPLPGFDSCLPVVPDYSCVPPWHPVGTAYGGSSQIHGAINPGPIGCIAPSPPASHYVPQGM
Method in brief: (§1)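 Labelling with Biotin-Ahx-Ub-VS (0.5 µM final, 1 h) followed a 3 h triplicate treatment of HEK293T lysate (495 µg per sample, Tris/CHAPS/IGEPAL buffer with protease inhibitors) with fragment at 200 µM or vehicle. Labelled DUBs were NeutrAvidin-enriched, digested with LysC and trypsin, and run by diaPASEF LC-MS/MS. The values, average log2 fragment/vehicle ratios by unpaired t-test, come from global-median-normalised Spectronaut label-free quantities. Proteins with ≥2 unique peptides were used.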

ATXN3 = ATXN3 (UniProt P54252)
ATXN3, sequence (P54252 whole entry): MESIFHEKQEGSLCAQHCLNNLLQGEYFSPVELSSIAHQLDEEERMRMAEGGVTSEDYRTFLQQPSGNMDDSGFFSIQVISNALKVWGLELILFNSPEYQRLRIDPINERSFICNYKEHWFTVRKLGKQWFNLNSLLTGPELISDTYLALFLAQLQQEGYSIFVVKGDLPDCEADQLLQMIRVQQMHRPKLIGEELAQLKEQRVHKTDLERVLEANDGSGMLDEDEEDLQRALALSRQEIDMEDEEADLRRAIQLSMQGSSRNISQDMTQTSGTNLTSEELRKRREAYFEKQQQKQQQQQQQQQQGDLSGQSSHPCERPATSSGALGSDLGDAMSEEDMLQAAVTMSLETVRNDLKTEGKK
Method in brief: as §1

BAP1 = target: T2, BAP1 (UniProt Q92560)
T2 sequence (whole entry): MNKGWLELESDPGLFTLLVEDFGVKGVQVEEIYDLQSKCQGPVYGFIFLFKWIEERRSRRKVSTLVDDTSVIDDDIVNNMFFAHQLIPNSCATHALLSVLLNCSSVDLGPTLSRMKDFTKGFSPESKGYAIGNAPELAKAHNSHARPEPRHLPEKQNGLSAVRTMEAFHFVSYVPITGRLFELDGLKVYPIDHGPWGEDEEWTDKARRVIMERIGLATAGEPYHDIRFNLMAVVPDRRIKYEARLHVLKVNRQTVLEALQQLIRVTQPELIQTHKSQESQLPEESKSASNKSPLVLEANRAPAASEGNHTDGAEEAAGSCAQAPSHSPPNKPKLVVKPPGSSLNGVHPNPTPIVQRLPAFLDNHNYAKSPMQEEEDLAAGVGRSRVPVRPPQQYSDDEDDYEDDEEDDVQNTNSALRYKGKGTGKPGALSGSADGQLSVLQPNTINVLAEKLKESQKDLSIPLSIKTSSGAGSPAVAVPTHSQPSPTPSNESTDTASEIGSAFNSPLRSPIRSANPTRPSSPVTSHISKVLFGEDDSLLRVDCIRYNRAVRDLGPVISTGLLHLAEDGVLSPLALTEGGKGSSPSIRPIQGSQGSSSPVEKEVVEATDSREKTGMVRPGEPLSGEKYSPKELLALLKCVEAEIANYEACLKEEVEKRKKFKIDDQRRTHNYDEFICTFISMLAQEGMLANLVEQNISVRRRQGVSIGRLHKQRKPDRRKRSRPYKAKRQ
Method in brief: as §1

EIF3F = EIF3F (UniProt O00303)
EIF3F, sequence (O00303 whole entry): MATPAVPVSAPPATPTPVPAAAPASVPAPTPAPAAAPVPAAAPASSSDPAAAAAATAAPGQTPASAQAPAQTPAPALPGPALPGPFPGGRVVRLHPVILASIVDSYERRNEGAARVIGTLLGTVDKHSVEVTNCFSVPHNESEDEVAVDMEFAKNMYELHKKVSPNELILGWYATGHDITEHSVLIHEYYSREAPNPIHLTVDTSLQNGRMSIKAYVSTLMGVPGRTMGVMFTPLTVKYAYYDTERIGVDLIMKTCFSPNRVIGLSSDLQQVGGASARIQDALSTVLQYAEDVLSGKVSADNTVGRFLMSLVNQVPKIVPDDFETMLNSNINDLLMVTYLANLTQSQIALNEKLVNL
Method in brief: as §1

EIF3H = EIF3H (UniProt O15372)
EIF3H, sequence (O15372 whole entry): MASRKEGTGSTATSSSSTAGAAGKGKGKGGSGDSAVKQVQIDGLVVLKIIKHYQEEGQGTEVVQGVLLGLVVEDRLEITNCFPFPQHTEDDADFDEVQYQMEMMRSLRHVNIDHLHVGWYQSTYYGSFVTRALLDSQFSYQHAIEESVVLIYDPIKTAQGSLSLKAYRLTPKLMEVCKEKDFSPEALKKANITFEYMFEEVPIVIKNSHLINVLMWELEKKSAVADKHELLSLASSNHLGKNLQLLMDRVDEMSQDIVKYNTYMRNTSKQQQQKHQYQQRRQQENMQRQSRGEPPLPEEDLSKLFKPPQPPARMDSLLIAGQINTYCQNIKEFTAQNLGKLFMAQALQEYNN
Method in brief: as §1

FAM105A = target: T3, FAM105A (UniProt Q9NUU6)
T3 sequence (whole entry): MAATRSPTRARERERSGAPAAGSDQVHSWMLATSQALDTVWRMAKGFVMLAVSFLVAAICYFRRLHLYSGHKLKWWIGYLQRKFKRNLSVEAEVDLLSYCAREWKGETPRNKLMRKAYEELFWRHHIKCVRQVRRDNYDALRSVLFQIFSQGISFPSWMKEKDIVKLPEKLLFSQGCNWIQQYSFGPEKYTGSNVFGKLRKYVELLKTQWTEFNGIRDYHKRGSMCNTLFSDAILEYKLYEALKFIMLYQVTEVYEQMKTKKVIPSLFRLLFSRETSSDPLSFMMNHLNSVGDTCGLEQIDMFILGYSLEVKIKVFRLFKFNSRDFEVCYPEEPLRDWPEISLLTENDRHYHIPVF
Method in brief: as §1

OTUB1 = OTUB1 (UniProt Q96FW1)
OTUB1, sequence (Q96FW1 whole entry): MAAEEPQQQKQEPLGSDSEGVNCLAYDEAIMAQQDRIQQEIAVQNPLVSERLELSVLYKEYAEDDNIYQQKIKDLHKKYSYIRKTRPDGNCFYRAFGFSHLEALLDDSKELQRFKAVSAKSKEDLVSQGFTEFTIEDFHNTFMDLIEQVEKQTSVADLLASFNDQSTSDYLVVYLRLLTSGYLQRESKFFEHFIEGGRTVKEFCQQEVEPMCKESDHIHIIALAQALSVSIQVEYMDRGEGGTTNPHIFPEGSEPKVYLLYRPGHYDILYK
Method in brief: as §1

OTUD4 = target: T4, OTUD4 (UniProt Q01804)
T4 sequence (whole entry): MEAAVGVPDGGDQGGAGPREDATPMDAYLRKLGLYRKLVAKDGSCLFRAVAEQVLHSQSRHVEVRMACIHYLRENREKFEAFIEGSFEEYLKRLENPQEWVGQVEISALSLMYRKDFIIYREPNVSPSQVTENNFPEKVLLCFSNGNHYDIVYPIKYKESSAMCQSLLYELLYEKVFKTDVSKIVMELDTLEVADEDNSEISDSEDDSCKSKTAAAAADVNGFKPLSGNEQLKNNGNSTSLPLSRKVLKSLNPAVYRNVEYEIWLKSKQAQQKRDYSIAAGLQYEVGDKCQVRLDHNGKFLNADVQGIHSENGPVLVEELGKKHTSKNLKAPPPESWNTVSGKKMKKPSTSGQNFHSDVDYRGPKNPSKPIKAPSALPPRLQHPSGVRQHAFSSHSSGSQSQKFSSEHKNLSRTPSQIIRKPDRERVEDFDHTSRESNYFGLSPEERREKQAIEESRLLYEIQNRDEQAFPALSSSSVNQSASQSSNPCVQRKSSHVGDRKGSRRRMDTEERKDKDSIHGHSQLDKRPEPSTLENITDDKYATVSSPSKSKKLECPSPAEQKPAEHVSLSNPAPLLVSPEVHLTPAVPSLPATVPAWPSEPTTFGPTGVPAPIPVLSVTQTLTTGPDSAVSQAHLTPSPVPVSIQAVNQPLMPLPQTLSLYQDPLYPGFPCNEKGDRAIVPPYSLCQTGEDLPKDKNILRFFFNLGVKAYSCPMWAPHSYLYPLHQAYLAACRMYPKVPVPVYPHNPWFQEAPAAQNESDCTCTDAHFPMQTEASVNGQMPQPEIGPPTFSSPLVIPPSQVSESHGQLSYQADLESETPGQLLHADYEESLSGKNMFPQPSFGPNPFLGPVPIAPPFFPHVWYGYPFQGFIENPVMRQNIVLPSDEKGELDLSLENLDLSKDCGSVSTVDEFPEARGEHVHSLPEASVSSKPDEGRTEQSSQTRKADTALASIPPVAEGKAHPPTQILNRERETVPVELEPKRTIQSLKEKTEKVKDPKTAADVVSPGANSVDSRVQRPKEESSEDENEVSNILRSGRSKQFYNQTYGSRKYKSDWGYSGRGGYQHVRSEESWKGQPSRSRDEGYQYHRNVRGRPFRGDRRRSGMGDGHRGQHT
Method in brief: as §1

OTUD5 = target: T5, OTUD5 (UniProt Q96G74)
T5 sequence (whole entry): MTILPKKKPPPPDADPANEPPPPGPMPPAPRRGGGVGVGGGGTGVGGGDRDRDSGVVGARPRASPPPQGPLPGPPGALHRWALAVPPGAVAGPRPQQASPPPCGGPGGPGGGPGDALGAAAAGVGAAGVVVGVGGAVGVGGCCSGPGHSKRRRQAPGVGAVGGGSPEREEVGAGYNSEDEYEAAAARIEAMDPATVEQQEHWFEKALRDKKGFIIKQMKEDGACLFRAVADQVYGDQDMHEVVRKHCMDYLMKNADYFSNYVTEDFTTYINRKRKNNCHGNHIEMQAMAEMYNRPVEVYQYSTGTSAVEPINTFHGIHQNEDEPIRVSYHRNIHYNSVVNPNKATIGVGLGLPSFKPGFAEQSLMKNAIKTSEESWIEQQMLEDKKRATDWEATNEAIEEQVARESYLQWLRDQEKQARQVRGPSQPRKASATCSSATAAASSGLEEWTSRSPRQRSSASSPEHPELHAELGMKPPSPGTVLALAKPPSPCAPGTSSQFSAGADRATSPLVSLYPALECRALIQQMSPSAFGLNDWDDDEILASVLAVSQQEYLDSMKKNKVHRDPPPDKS
Method in brief: as §1

Measured: log2 ratio of Biotin-Ahx-Ub-VS probe labelling

CCC(NC(=O)CCl)c1ccc(Cl)cc1 (centres undefined)
active: BAP1 -2.81
inactive: ALG13 0.101 | ATXN3 -0.139 | EIF3F -0.0176 | EIF3H -0.0528 | FAM105A 0.315 | OTUB1 -0.267 | OTUD4 -0.628 | OTUD5 -0.123
